Laboratory results reported in PubChem BioAssay (NCATS).
Inconclusive results are not listed. Entries that show only a call come without a potency. Activity calls are given as the source filed them. Unless noted, calls follow the shape of the dose curve; as a rule, active = well fitted curve in the direction sought with a large enough effect in the repeat runs; inconclusive = weak or mixed curves; inactive = no such curve, though single readings can be large; an effect the other way counts as inactive or inconclusive.

Experiments:
[1] = biological target: Cytochrome P450 3A4 (Homo sapiens) (UniProt P08684); assay: Cytochrome P450 family 3 subfamily A member 4 (CYP3A4) small molecule antagonists: luciferase qHTS assay (AID 1645841); also: nearly all actives have a fitted effect of over 45% in size; also: potency is read from the fitted curve at half-maximal effect
Summary of the method: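 P450-Glo CYP3A4 enzyme with proluciferin substrate was preincubated with DMSO-dissolved compounds for 10 min at room temperature. NADPH regeneration solution started a 1 h reaction. Detection reagent stopped it, and luminescence was read after 20 min.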

[2] = biological target: Calcium and integrin-binding protein 1 (Homo sapiens) (UniProt Q99828); assay: Primary qHTS for Identification of Calcium Integrin Binding Protein 1 (CIB1) Competitor (AID 1508620; active = well fitted curve in the direction sought with a large enough effect; an effect the other way counts as inactive or inconclusive;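 also: GST tagged CIB1 binding a fluorescein labelled alphaIIb integrin peptide tracer; top concentration of the series differs between compounds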)
Summary of the method: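 Fluorescence polarization competition: CIB1-GST (1 uM final) preincubated with compound 15 min at room temperature, then FITC-labeled alphaIIb peptide (100 nM final) added for another 15 min. Polarization read at Ex 480/Em 540.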

[3] = biological target: Cytochrome P450 2D6 (Homo sapiens) (UniProt P10635); assay: Cytochrome P450 family 2 subfamily D member 6 (CYP2D6) small molecule antagonists: luciferase biochemical (cell-free) qHTS assay (AID 1645840); also: nearly all actives have a fitted effect of over 55% in size; also: potency is read from the fitted curve at half-maximal effect
Summary of the method: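 P450-Glo CYP2D6 system: proluciferin substrate converted by enzyme to luciferin, read by luminescence proportional to activity. Enzyme-substrate mix with compound 10 min at room temperature, then NADPH regeneration 1 h before detection reagent.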

[4] = biological target: Cytochrome P450 2C9 (Homo sapiens) (UniProt P11712); assay: Cytochrome P450 family 2 subfamily C member 9 (CYP2C9) small molecule antagonists: luciferase biochemical (cell-free) qHTS assay (AID 1645842); also: nearly all actives have a fitted effect of over 55% in size; also: potency is read from the fitted curve at half-maximal effect
Summary of the method: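 P450-Glo CYP2C9 system: proluciferin substrate with enzyme in mix containing 0.4% BSA, 10 min at room temperature, then NADPH regeneration solution added and incubated 1 h at 37C. Detection reagent stopped reaction; luminescence read after 20 min as RLU.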

[5] = Primary qHTS for inhibitors of nuclear receptor binding SET domain protein 2 (NSD2) in an isogenic RCH-ACV NSD2 p.E1099K mutant (9B) (AID 1645876; active = well fitted curve in the direction sought with a large enough effect; an effect the other way counts as inactive or inconclusive; also: nearly all actives have a fitted effect of over 70% in size; also: potency is read from the fitted curve at half-maximal effect)
[6] = biological target: N-terminal Xaa-Pro-Lys N-methyltransferase 1 (Homo sapiens) (UniProt Q9BV86); assay: Confirmatory qHTS for Inhibitors of N-terminal methyltransferase 1 (NTMT1): MTaseGlo Assay (AID 1645874; active = well fitted curve in the direction sought with a large enough effect; an effect the other way counts as inactive or inconclusive; also: nearly all actives have a fitted effect of over 65% in size; also: potency is read from the fitted curve at half-maximal effect)
Summary of the method: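 Enzyme mix (125 nM NTMT1, 100 uM SAM) + compound, 15 min RT; + 1 uM SPKRIA, 30 min RT, dark; MTase-Glo reagent 30 min, detection solution 30 min; luminescence. % inhibition vs no-enzyme/DMSO controls, 4-parameter Hill fit.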

Chain of Cytochrome P450 2C9 (Homo sapiens) (P11712 whole entry, looked up): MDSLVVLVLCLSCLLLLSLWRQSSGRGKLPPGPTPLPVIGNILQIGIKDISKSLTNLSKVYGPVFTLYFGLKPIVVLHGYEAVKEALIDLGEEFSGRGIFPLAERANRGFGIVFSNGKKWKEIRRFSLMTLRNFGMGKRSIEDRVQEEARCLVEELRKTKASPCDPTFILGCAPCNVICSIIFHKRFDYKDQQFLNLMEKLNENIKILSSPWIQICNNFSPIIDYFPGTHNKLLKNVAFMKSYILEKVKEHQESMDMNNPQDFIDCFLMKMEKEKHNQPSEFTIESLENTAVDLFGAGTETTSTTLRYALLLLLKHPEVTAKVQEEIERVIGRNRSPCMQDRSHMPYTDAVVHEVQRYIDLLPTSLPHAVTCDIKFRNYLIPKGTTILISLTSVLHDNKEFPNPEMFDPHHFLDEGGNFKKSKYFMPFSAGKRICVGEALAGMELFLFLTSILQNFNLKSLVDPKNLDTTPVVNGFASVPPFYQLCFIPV
Chain of Calcium and integrin-binding protein 1 (Homo sapiens) (Q99828 whole entry, looked up): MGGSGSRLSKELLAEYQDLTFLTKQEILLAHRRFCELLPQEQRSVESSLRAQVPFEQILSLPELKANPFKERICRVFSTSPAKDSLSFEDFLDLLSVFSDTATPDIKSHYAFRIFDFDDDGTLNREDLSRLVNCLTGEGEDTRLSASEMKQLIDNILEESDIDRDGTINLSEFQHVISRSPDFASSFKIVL
Chain of Cytochrome P450 2D6 (Homo sapiens) (P10635 whole entry, looked up): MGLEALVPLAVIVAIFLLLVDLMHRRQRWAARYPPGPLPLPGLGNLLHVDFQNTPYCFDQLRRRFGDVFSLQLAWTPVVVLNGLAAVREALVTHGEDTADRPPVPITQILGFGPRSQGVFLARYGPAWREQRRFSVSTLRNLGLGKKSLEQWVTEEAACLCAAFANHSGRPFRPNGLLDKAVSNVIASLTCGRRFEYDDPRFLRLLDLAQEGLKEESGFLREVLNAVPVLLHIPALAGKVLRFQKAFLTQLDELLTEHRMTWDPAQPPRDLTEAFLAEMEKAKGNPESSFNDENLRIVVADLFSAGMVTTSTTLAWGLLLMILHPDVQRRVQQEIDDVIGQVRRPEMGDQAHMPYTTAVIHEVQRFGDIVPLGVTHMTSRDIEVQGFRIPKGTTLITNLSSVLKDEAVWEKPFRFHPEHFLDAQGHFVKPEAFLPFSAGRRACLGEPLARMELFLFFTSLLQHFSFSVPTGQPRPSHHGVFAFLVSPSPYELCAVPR
Chain of Cytochrome P450 3A4 (Homo sapiens) (P08684 whole entry, looked up): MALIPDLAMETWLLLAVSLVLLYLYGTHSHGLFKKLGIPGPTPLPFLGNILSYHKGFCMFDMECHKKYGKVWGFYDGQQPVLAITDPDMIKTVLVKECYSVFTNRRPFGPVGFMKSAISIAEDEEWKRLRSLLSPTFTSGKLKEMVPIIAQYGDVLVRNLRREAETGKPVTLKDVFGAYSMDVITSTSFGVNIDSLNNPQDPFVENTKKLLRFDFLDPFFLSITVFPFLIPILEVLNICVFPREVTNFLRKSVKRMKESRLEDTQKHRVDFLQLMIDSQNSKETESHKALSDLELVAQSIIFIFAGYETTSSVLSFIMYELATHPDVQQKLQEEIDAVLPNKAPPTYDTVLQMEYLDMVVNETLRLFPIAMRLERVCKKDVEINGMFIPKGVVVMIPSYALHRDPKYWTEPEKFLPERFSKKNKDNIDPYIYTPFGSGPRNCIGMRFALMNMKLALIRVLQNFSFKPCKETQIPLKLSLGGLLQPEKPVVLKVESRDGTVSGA
Chain of N-terminal Xaa-Pro-Lys N-methyltransferase 1 (Homo sapiens) (Q9BV86 whole entry, looked up): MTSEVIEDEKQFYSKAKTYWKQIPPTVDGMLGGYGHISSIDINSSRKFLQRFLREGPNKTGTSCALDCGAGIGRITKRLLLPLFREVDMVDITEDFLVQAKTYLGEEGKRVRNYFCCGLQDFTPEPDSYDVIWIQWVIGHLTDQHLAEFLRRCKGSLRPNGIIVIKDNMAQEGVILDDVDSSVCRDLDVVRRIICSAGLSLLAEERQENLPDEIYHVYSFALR

Row | SMILES | Potency [1] | Potency [2] | Potency [3] | Potency [4] | Potency [5] | Potency [6]
1 | COc1ccc(-n2[nH]c(=O)c3[nH]c4cc(Cl)ccc4c(=O)c3c2=O)c(C)c1 | inactive |  |  |  |  | 
2 | c1cc(OCCCN2CCCCC2)ccc1CN1CCCCC1 | inactive |  |  |  |  | 
3 | CC1CCCCN1S(=O)(=O)c1ccc(N2CCCC2=O)cc1 (stereo unspecified) | inactive | inactive | inactive | 15.1 µM (active) | inactive | 
4 | CON(C)C(=O)[C@H](O)[C@H](Cc1ccccc1)NC(=O)c1cc2cc(Cl)ccc2[nH]1 |  | inactive | 21.3 µM (active) | 10.7 µM (active) |  | 
5 | CCC(CC)C(=O)Nc1sc2c(c1C#N)CCC(C(C)(C)CC)C2 (stereo unspecified) | 9.52 µM (active) | inactive | inactive | 5.35 µM (active) | inactive | 
6 | O=C(Nc1ccc(-c2ccncc2)cc1)N[C@H](CO)c1ccccc1 |  | inactive | 10.7 µM (active) | 10.7 µM (active) |  | 
7 | CNS(=O)(=O)CC1CCC(N(C)c2ncnc3[nH]ccc23)CC1 (stereo unspecified) |  | inactive | inactive | inactive |  | 
8 | COC(C(=O)N1Cc2[nH]nc(NC(=O)c3ccc(N4CCN(C)CC4)cc3)c2C1)c1ccccc1 (stereo unspecified) | inactive | inactive | inactive |  | 0.0515 µM (active) | 
9 | COc1cc(Br)c(S(=O)(=O)Nc2ccc(C(F)(F)F)c(O[C@@H]3CCN(C)C3)c2)cc1OC |  | inactive | 23.9 µM (active) | 23.9 µM (active) | inactive | 
10 | CCn1c(=O)c(-c2ccn[nH]2)cc2c(C)nc(N)nc21 |  | inactive | inactive | 26.8 µM (active) | 0.934 µM (active) | inactive
11 | OC1CCC(Nc2ncc3nc(Nc4c(F)cc(F)cc4F)n([C@H]4CCOC4)c3n2)CC1 (stereo partly specified) |  | inactive | inactive | inactive |  | 
12 | Cc1csc(NC(=O)c2ccc(COc3cccc(Cl)c3)o2)n1 |  | inactive | 19 µM (active) | 7.56 µM (active) |  | 
13 | CS(=O)(=O)N1CCC(NC(=O)c2[nH]ncc2NC(=O)c2c(Cl)cccc2Cl)CC1 | inactive | inactive | inactive |  | 0.525 µM (active) | 
14 | CN(C)C/C=C/C(=O)Nc1cc2c(Nc3ccc(F)c(Cl)c3)ncnc2cc1OC1CCOC1 (stereo unspecified) |  | inactive | inactive | 15.1 µM (active) | 2.3 µM (active) | 20 µM (active)
15 | C[C@H](C(=O)NC1CCCC1)N(C(=O)Cn1nnc(-c2ccc3c(c2)OCO3)n1)C1CCCCC1 |  | inactive | 19 µM (active) | 2.68 µM (active) |  | 
16 | Oc1ccc2nc(CN3CCC(Cc4ccccc4F)CC3)[nH]c2c1 |  | inactive | 0.0379 µM (active) | 10.7 µM (active) |  | 

Row | SMILES | Potency [1] | Potency [2] | Potency [3] | Potency [4] | Potency [5] | Potency [6]
17 | CC[C@@](C)(Nc1ccnc(-c2c[nH]c3ncccc23)n1)C(=O)NCC(F)(F)F |  | inactive | 16.9 µM (active) | 21.3 µM (active) |  | 
18 | COc1cc(O)c([C@@H](CC(=O)N2CC(C)CC(C)C2)c2ccc3c(c2)OCO3)c(OC)c1 (stereo partly specified) |  | inactive | 19 µM (active) | 1.34 µM (active) |  | 
19 | CC(C)(C(=O)NCC(F)(F)C(F)(F)F)C(=O)NC1C(=O)Nc2ccccc2-c2ccccc21 (stereo unspecified) |  | inactive | 10.7 µM (active) | 9.52 µM (active) |  | 
20 | COc1cc2ncnc(Nc3ccc(O)cc3)c2cc1OC |  | inactive | inactive | inactive |  | 
21 | CC(C)(C)NS(=O)(=O)c1cncc(-c2cc(F)c3nc(N)nn3c2)c1 |  | inactive | inactive | inactive |  | 
22 | CCN(CC)Cc1ccc(C(=O)N(CCc2ccccc2OC)[C@@H]2CCNC2)cc1 |  | inactive | 13.5 µM (active) | inactive |  | 
23 | N#Cc1ccc2[nH]cc(CCCCN3CCN(c4ccc5oc(C(N)=O)cc5c4)CC3)c2c1 |  | inactive | 4.77 µM (active) | 13.5 µM (active) | 14.5 µM (active) | 
24 | Cc1ccc(-c2c(C(=O)CF)n(CCCO)c3ncnc(N)c23)cc1 |  | inactive | inactive | 21.3 µM (active) |  | 
25 | COc1ccc(CC2NCCc3c2[nH]c2ccc(C)cc32)cc1OC (stereo unspecified) |  | inactive | 0.239 µM (active) | 10.7 µM (active) |  | 
26 | O=C(CCc1ccccc1)N1CCC(O)(Cn2cnc3cc(Cl)ccc3c2=O)CC1 |  | inactive | 4.25 µM (active) | 10.7 µM (active) |  | 
27 | CSc1ccc(C(=O)N[C@@H]2CCCC[C@@H]2NC(=O)CNC(=O)c2cc(C(F)(F)F)ccc2NC(=O)NC(C)C)cc1 |  | inactive | 9.52 µM (active) | 3.01 µM (active) |  | 
28 | Cn1ncnc1COc1nn2c(-c3cc(F)ccc3F)nnc2cc1C(C)(C)C |  | inactive | inactive | 9.52 µM (active) |  | 
29 | CC(C)c1cccc2c(-c3ccccc3)cc(-c3ccc(-c4ccc(C(=O)O)cc4)[nH]3)nc12 |  | inactive | inactive | 7.56 µM (active) |  | 
30 | C=CC(=O)Nc1cc(Nc2nccc(-c3c[nH]c4ccccc34)n2)c(OC)cc1N(C)CCN(C)C |  | inactive | inactive | 8.49 µM (active) |  | 
31 | O=C(Nc1ccc(S(=O)(=O)C(F)(F)F)cc1)C1=CCN(c2ncccc2C(F)(F)F)CC1 |  | inactive | 7.56 µM (active) | 3.01 µM (active) | 7.28 µM (active) | inactive
32 | C[C@H]1Oc2cc(cnc2N)-c2c(nn(C)c2C#N)CN(C)C(=O)c2ccc(F)cc21 |  | inactive | inactive | 6.01 µM (active) |  | 
